The record followed here is PubChem BioAssay.

A short description of test [1]: viability loss in pontine glioma line – cell-based, SU-DIPG-XIII, MIPE4.0, CellTiter-Glo, qHTS, dose response (AID 1347061; cut-off not given, nearly all actives have AC50 up to about 37 µM;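 also: cells exposed to compound for 48 hours before readout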). The conditions noted are these: CellTiter-Glo ATP luminescence. For orientation: ATP-based viability assays read luminescence as a measure of living cells.
Test [2] can be described thus: viability loss in pontine glioma line – cell-based, JHH-DIPG-1, MIPE4.0, CellTiter-Glo, qHTS, dose response (AID 1347062; cut-off not given, nearly all actives have AC50 up to about 27 µM;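 as to AC50: cells exposed to compound for two days before readout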). Particulars: JHH-DIPG-1 viability, CellTiter-Glo ATP luminescence.
Test [3] in a line: growth inhibition of DIPG cells – cell-based, MIPE4.0 library, CellTiter-Glo luminescence, qHTS (AID 1347066; cut-off not given, nearly all actives have AC50 up to about 30 µM;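 also: cells exposed to compound for 48 hours before readout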). The conditions noted are these: SU-DIPG-VI viability, CellTiter-Glo ATP luminescence.
Test [4] can be described thus: JHH-DIPG-1 glioma cell viability, MIPE5.0 library, CellTiter-Glo luminescence, qHTS (AID 1347067; cut-off not given, nearly all actives have AC50 up to about 26 µM;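 also: cells exposed to compound for 48 hours before readout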). Particulars: JHH-DIPG-1 glioma viability, CellTiter-Glo ATP luminescence.
Test [5] in a line: growth inhibition of DIPG cells – cell-based, MIPE5.0 library, qHTS (AID 1347068; cut-off not given, nearly all actives have IC50 up to about 30 µM;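 as to IC50: cells exposed to compound for 48 hours before viability readout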). Particulars: SU-DIPG-XXV viability. Background: In qHTS, concentration-response curves come from the screen itself.
Test [6] in a line: viability loss in pontine glioma line – cell-based, SU-DIPG-XIII, MIPE5.0, CellTiter-Glo, qHTS, dose response (AID 1347064; cut-off not given, nearly all actives have AC50 up to about 23 µM;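 as to AC50: cells exposed to compound for 48 hours before the viability read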). Particulars: CellTiter-Glo ATP luminescence.
Test [7] can be described thus: viability loss in pontine glioma line – cell-based, SU-DIPG-XXV, MIPE5.0, CellTiter-Glo, qHTS, dose response (AID 1347065; cut-off not given, nearly all actives have AC50 up to about 26 µM;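 also: cells exposed to compound for 48 hours before ATP readout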). The conditions noted are these: CellTiter-Glo ATP luminescence.
A short description of test [8]: viability loss with induced miR-34 in A549 – imaging, A549 dox-inducible miR-34, nuclei and caspase counts, primary screen (AID 1347080;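 active = compounds whose cell count with miR-34 switched on is under 0.7 times the count with it off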). Particulars: A549 miR-34 inducible, Hoechst nuclei count, 48 h.
A short description of test [9]: compounds altering HSF1 focus formation in cells – imaging, Selleck Cancer Library (AID 1347162; in the data active = plate-normalised HSF1 focus index below about 0.46). The conditions noted are these: human cells, HSF1 nuclear foci imaging, at 10 µM; SSMD: measured here: HSF1 foci SSMD mean; cell count: measured here: cell number; plate-normalised HSF1 focus index: stronger effect = lower value.
Test [10] can be described thus: MELAS cybrid and Rieske KO viability enhancers – cell-based, MELAS cybrids, Rieske KO mouse fibroblasts, CellTiter-Glo, primary screen (AID 1508586;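 active = mean z-score across replicates of 1.96 or higher in either the MELAS or the Rieske mutant cell line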;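 also: z relative to plate mean and SD of compound and empty wells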). Particulars: low glucose.
Test [11] in a line: drug combination growth inhibition, ovarian cancer – cell-based, oncology-focused library, rucaparib conditional, profiling panel (AID 1508598). Particulars: patient-derived ovarian cancer cells, CellTiter-Glo viability, 144 h, stronger effect = lower value.

Molecules are shown by their SMILES. Records with an inconclusive call do not appear. Activity calls are given as the source filed them.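 The calls were made as follows, unless noted: active = normalized viability below 100% at a tested concentration; inactive = the rest.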

With `NC(=O)c1noc([C@H](CCCC2CCCCC2)CC(=O)NO)n1`, the result in test [1], in [3], in [4] and in [5] was inactive. Besides, the AC50 (as a rule, the concentration giving half of the maximal activity seen) in test [2] was 23.5 µM (active).
Take `CCN1CCN(C(=O)N[C@H](C(=O)N[C@@H]2C(=O)N3C(C(=O)O)=C(CSc4nnnn4C)CS[C@@H]23)c2ccc(O)cc2)C(=O)C1=O`: the compound was classed as inactive in test [1], in test [2] and in test [3].
For `CC(C)(Cc1ccc2ccccc2c1)NC[C@@H](O)COc1cccc(Cl)c1C#N`, the result in [1] and in test [2] was inactive. The AC50 in test [6] was 8.33 µM (active); in test [7], 10.5 µM (active); in [4] it was 10.5 µM (active). In addition, the IC50 (commonly the point on the concentration scale where inhibition reaches its midpoint) in [5] is 13.2 µM (active).
`Cn1cc(-c2ccc3nnc(C(F)(F)c4ccc5ncccc5c4)n3n2)cn1`: the compound was called inactive in test [1], in test [2], in test [7], in test [4] and in test [5]. In addition, the fold change in test [8] (stronger effect = lower value, cell number ratio, induced over uninduced) is 0.861 (inactive); in test [8] (measured here: relative caspase fold change +Dox/-Dox), 0.881. Also, the cell count in [8] (measured here: total cells with miR-34 induction, stronger effect = lower value) was found to be 6960; in test [8] (measured here: total cells without miR-34 induction), 8080; in test [9] it was 6920. In [9], this compound displayed an SSMD of 2.73. The plate-normalised HSF1 focus index in test [9] is 1.14 (inactive). Besides, the z-score in test [10] (MELAS cybrid survival, CellTiter-Glo 48 h, stronger effect = higher value) was -0.414 (inactive); in [10] (Rieske KO mouse fibroblast survival, CellTiter-Glo 72 h) it was 0.567. Moreover, the viability (commonly a read-out of living cells in per cent, often relative to untreated cells) is 113% (inactive) in [11] (at 0.000305 µM, OCI-C5x cells, with rucaparib 10 µM, 100% = cells with rucaparib alone); 90.8% (active) in test [11] (at 0.000305 µM, OCI-C5x cells, without rucaparib); 102% (inactive) in test [11] (at 0.000305 µM, OCI-P5x cells, with rucaparib 20 µM, 100% = cells with rucaparib alone); 89.6% (active) in [11] (at 0.000305 µM, OCI-P5x cells, without rucaparib); 123% (inactive) in test [11] (at 0.00122 µM, OCI-C5x cells, with rucaparib 10 µM, 100% = cells with rucaparib alone); 106% (inactive) in [11] (at 0.00122 µM, OCI-C5x cells, without rucaparib). In addition, the viability is 104% (inactive) in test [11] (at 0.00122 µM, OCI-P5x cells, with rucaparib 20 µM, 100% = cells with rucaparib alone); 98.1% (active) in test [11] (at 0.00122 µM, OCI-P5x cells, without rucaparib); 118% (inactive) in test [11] (at 0.00488 µM, OCI-C5x cells, with rucaparib 10 µM, 100% = cells with rucaparib alone); 109% (inactive) in [11] (at 0.00488 µM, OCI-C5x cells, without rucaparib); 107% (inactive) in [11] (at 0.00488 µM, OCI-P5x cells, with rucaparib 20 µM, 100% = cells with rucaparib alone); 101% (inactive) in test [11] (at 0.00488 µM, OCI-P5x cells, without rucaparib). Moreover, the viability in [11] (at 0.0195 µM, OCI-C5x cells, with rucaparib 10 µM, 100% = cells with rucaparib alone) is 116% (inactive); in test [11] (at 0.0195 µM, OCI-C5x cells, without rucaparib) it was 114% (inactive); in test [11] (at 0.0195 µM, OCI-P5x cells, with rucaparib 20 µM, 100% = cells with rucaparib alone), 106% (inactive); in test [11] (at 0.0195 µM, OCI-P5x cells, without rucaparib), 98.3% (active); in test [11] (at 0.0781 µM, OCI-C5x cells, with rucaparib 10 µM, 100% = cells with rucaparib alone), 110% (inactive); in test [11] (at 0.0781 µM, OCI-C5x cells, without rucaparib), 110% (inactive). Also, the viability in test [11] (at 0.0781 µM, OCI-P5x cells, with rucaparib 20 µM, 100% = cells with rucaparib alone) is 104% (inactive); in test [11] (at 0.0781 µM, OCI-P5x cells, without rucaparib) it was 102% (inactive); in test [11] (at 0.313 µM, OCI-C5x cells, with rucaparib 10 µM, 100% = cells with rucaparib alone), 120% (inactive); in test [11] (at 0.313 µM, OCI-C5x cells, without rucaparib), 112% (inactive); in [11] (at 0.313 µM, OCI-P5x cells, with rucaparib 20 µM, 100% = cells with rucaparib alone), 105% (inactive); in test [11] (at 0.313 µM, OCI-P5x cells, without rucaparib) it was 95.6% (active). The viability in test [11] (at 1.25 µM, OCI-C5x cells, with rucaparib 10 µM, 100% = cells with rucaparib alone) was 133% (inactive); in test [11] (at 1.25 µM, OCI-C5x cells, without rucaparib), 123% (inactive); in [11] (at 1.25 µM, OCI-P5x cells, with rucaparib 20 µM, 100% = cells with rucaparib alone), 107% (inactive); in test [11] (at 1.25 µM, OCI-P5x cells, without rucaparib), 104% (inactive); in [11] (at 5 µM, OCI-C5x cells, with rucaparib 10 µM, 100% = cells with rucaparib alone), 130% (inactive); in [11] (at 5 µM, OCI-C5x cells, without rucaparib), 137% (inactive). In addition, the viability is 97% (active) in test [11] (at 5 µM, OCI-P5x cells, with rucaparib 20 µM, 100% = cells with rucaparib alone) and 104% (inactive) in [11] (at 5 µM, OCI-P5x cells, without rucaparib).
For `C=C1c2cccc(O)c2C(O)=C2C(=O)[C@@]3(O)C(O)=C(C(N)=O)C(=O)[C@@H](N(C)C)[C@@H]3[C@@H](O)[C@H]12`, the compound was called inactive in [1], in test [2], in [6], in test [7], in test [3] and in test [5].
For the compound `COc1ccc(Cc2nccc3cc(OC)c(OC)cc23)cc1OC`, the outcome in [1], in test [2], in [6], in test [7] and in test [3] was inactive.
With `CCCCCN(CCC12CC3CC(CC(C3)C1)C2)C(=O)NCCCc1ccncc1`, the compound was classed as inactive in test [1], in test [2] and in test [5]. Also, the AC50 in [7] and in test [3] was 20.9 µM (active) each time.
